PAX8 inh HTS = inhibitors of PAX8-driven TPO luciferase reporter, primary screen, RMG-I cells, single concentration; SteadyGlo, 24 h; AID 652154, 2013; 360,000 tested, 1.2% active; inhibition, % at 12.6 µM;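 active = mean replicate inhibition at least 60% with every replicate also reaching 60%; inconclusive = only one of the two criteria is met; inactive = mean below 60% and not all replicates reaching 60%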;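 also: luciferase light reporting Pax8 driven TPO promoter activity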
Shn3 inh set2 = reduction of Shn3 3'UTR firefly luciferase signal, primary screen, Schnurri-3 inhibitor project, cell-based, Clone20 osteoblasts, set 2 | Clone20 osteoblast Shn3 3'UTR firefly luciferase, 24 h | inhibition, % at 12.5 µM | 360,000 tested, 0.52% active;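 active = mean inhibition of at least 75% with every replicate also reaching 75%; inconclusive = mean inhibition at least 75% but some replicate below; inactive = mean inhibition below 75%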
Gli-Sufu block = Gli-Sufu pathway antagonists, primary screen, luciferase luminescence, Sufu-KO-LIGHT cells, uHTS | Sufu-KO-LIGHT fibroblasts, Gli luciferase reporter luminescence | inhibition, % at 5 µM | 340,000 tested, 0.74% active;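 active = inhibition above about 55%, limit read from the data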
CSC inhib = cancer stem cell viability inhibitors, primary screen, luminescence; 300,000 tested, 1.1% active; inhibition, % at 7.5 µM; cancer stem cell-like cells viability; AID 2717, 2010; in the data active = inhibition above about 75%; inconclusive = no clear call, values can overlap the other calls; tested in HMLE shEcad cells
Beta apoptosis = inhibitors of cytokine-induced beta cell apoptosis, primary screen, luminescence | INS-1E cytokine-induced death, ATP luminescence, 48 h; percent of positive-control rescue, neutral wells zero | protection from apoptosis, % (test concentration not listed) | 300,000 tested, 0.8% active | AID 435005, 2010;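 active = Every replicate reaches about 75%, or at least half do and their mean reaches it too, limit read from the data; inconclusive = At least half of replicates reach the limit but their mean does not; inactive = Under half of replicates reach the limit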;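 also: higher means more ATP so stronger rescue from cytokine killing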
Mdm2 MdmX PPI = inhibitors of human Mdm2-MdmX association, primary screen, cell-based, luminescence, split luciferase, SaOS-2, uHTS | inhibition, % at 8 µM | SaOS-2 split-luciferase Mdm2/MdmX complementation | AID 485346, 2010 | 330,000 tested, 3% active;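 active = inhibition of at least 50% at 8 µM in the primary screen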
Mdm2 MdmX conf = Mdm2-MdmX complex disruptors, retested hits, confirmation, luminescence, single concentration; shares compounds with Mdm2 MdmX PPI; Mdm2-MdmX binding, luminescent assay; inhibition, % at 8 µM; 10,000 tested, 55% active; in the data active = inhibition above about 40%
FLuc counter = full-length luciferase signal inhibition, confirmation, counter-screen for Mdm2/MdmX interaction inhibitor project, cell-based, single concentration, SaOS-2. shares compounds with Mdm2 MdmX PPI. SaOS-2 full-length luciferase counterscreen, luminescence. inhibition, % at 8 µM. 6,200 tested, 77% active;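 active = mean inhibition at 8 µM reaching about 37%, which flags the compound as non-specific, limit read from the data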;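 also: p53-null SaOS-2 cells with luciferase driven by a doxycycline-inducible promoter; compound on cells about two nights before reading with doxycycline added after day one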
Each line names hits and unclear results; the compound was inactive in the other large screens (follow-up assays come after a bar, where shown). Hits are enriched below; roughly 4% of the tested compounds scored in any of these assays.

Clc1ccc(Cn2cc(/C=N/n3cnnc3)c3ccccc32)c(Cl)c1	Mdm2 MdmX PPI 56.5 (no result: PAX8 inh HTS) | Mdm2 MdmX conf inactive
COc1ccc(NC(=O)Nc2ccc3c(c2)C(=O)N([C@@H](C)CO)C[C@@H](C)[C@H](CN(C)S(=O)(=O)c2ccc(F)cc2)OCCCC[C@@H](C)O3)cc1	none (no result: Shn3 inh set2, Gli-Sufu block, CSC inhib, Beta apoptosis, Mdm2 MdmX PPI)
CS(=O)(=O)N1[C@H](C#N)[C@H](c2ccccc2-c2ccc(F)cc2)[C@H]1CO	none (no result: Shn3 inh set2, Gli-Sufu block, CSC inhib, Beta apoptosis, Mdm2 MdmX PPI)
O=C(Nc1ccc(Cl)c(C(F)(F)F)c1)[C@@H]1CC=C[C@@H]2CCN(Cc3ccc(Cl)c(Cl)c3)C(=O)[C@@H]21	Mdm2 MdmX PPI 62.6 | Mdm2 MdmX conf inactive
C/C(=N\NC(=O)CCc1ccccc1)C1C(=O)c2ccccc2C1=O	none
Cc1c(C2(O)CCCCC2)[nH]c2ccccc12	none (no result: Shn3 inh set2, Gli-Sufu block, CSC inhib, Beta apoptosis, Mdm2 MdmX PPI)
Cc1cc(Nc2ccccc2C(=O)O)nc2nc3ccccc3c(=O)n12	none (no result: PAX8 inh HTS)
C[C@@H]1CCCCO[C@H](CN(C)C(=O)NC2CCCCC2)[C@@H](C)CN([C@H](C)CO)C(=O)c2cc(NC(=O)Nc3cccc4ccccc34)ccc2O1	none (no result: Shn3 inh set2, Gli-Sufu block, CSC inhib, Beta apoptosis, Mdm2 MdmX PPI)
COc1cccc(N2CCN(c3nc(-c4ccccc4C)cc(=O)[nH]3)CC2)c1	PAX8 inh HTS 70, Mdm2 MdmX PPI 95 (no result: CSC inhib, Beta apoptosis) | Mdm2 MdmX conf 76 | FLuc counter 81
Cc1n[nH]c(C)c1N=Nc1cc(Cl)ccc1Cl	Mdm2 MdmX PPI 52 | Mdm2 MdmX conf inactive | FLuc counter 39
C(=N\Nc1nc2ccccc2[nH]1)/c1ccc2c(c1)OCCO2	none (no result: Beta apoptosis)
Cc1cc(N2CCN(C)CC2)nc2ccc(NC(=S)N3CCN(c4ccc(F)cc4)CC3)cc12	CSC inhib inconclusive, Mdm2 MdmX PPI 94.2 | Mdm2 MdmX conf inactive
Cc1c(C2(O)CCCCC2)[nH]c2ccc(C(F)(F)F)cc12	CSC inhib 81, Mdm2 MdmX PPI 66 | Mdm2 MdmX conf inactive | FLuc counter 62
O=C(Cc1ccc(S(=O)(=O)N2CCOCC2)s1)N1CCN(S(=O)(=O)c2cccc(F)c2)CC1	none (no result: CSC inhib, Beta apoptosis, Mdm2 MdmX PPI)
Cn1c(CCN2CCCCC2)nc2cc(NC(=O)COc3ccc(Cl)cc3)ccc21	none
C(=N\Nc1ccc2ccccc2n1)/c1ccc2c(c1)OCCO2	PAX8 inh HTS 73, Mdm2 MdmX PPI 69 | Mdm2 MdmX conf 79 | FLuc counter 98
O=C(NCc1ccccc1)[C@@H]1[C@@H](CO)[C@@H]2Cn3c(cccc3=O)[C@H]1N2C(=O)CC1CC1	none (no result: Shn3 inh set2, Gli-Sufu block, CSC inhib, Beta apoptosis, Mdm2 MdmX PPI)
O=C(NC(NC(=S)Nc1c(Cl)cc(Cl)cc1Cl)C(Cl)(Cl)Cl)OCc1ccccc1 (stereo not given)	Shn3 inh set2 inconclusive, Mdm2 MdmX PPI 85.7 | Mdm2 MdmX conf 57.0 | FLuc counter 55.8
C[C@H]1CCCCO[C@H](CN(C)S(=O)(=O)c2cn(C)cn2)[C@@H](C)CN([C@@H](C)CO)C(=O)c2cc(NS(=O)(=O)c3ccc(Cl)cc3)ccc2O1	none (no result: Shn3 inh set2, Gli-Sufu block, CSC inhib, Beta apoptosis, Mdm2 MdmX PPI)
Cc1cc(=O)oc2cc(OCc3ccc(C(=O)OCC(=O)NC4CCS(=O)(=O)C4)cc3)ccc12 (stereo not given)	Mdm2 MdmX PPI 51 | Mdm2 MdmX conf inactive
C[C@@H]1CN([C@@H](C)CO)C(=O)c2cc(C#C[C@@H](C)O)cnc2O[C@@H]1CN(C)CC1CCOCC1	none (no result: Shn3 inh set2, Gli-Sufu block, CSC inhib, Beta apoptosis, Mdm2 MdmX PPI)
COc1ccc2cc(CN(CC3CCCO3)C(=S)Nc3ccccc3)c(=O)[nH]c2c1 (stereo not given)	Mdm2 MdmX PPI 52 | Mdm2 MdmX conf 51 | FLuc counter 57
COc1ccc(S(=O)(=O)Nc2ccccc2C(=O)NC2CC2)cc1NC(C)=O	none
CC(C)=CCC/C(C)=C/CNC(=O)C[C@H]1C[C@H](C(=O)N2CCOCC2)[C@@]2(CCC3CCCC3)c3[nH]c4cc(CCC(=O)N(C)C)ccc4c3CCN2C1=O	PAX8 inh HTS inconclusive, Mdm2 MdmX PPI 77 (no result: CSC inhib, Beta apoptosis) | Mdm2 MdmX conf inactive
O=C1C2C(c3ccccc3)CC=CC2[C@H](c2ccoc2)N1Cc1ccccc1 (stereo not given in full)	none
COc1ccc(/C=C/C(=O)OCC(=O)Nc2cc3oc4ccccc4c3cc2OC)cc1	Mdm2 MdmX PPI 82 (no result: Shn3 inh set2, Gli-Sufu block) | Mdm2 MdmX conf inactive
Cc1ccc(C(C)C)c(OCc2nn(CC(=O)c3ccc(Cl)cc3)c3[n+]2CCCCC3)c1	PAX8 inh HTS 66, CSC inhib inconclusive, Beta apoptosis 136, Mdm2 MdmX PPI 97 | Mdm2 MdmX conf 74 | FLuc counter inactive
CC(=O)c1ccc(NS(=O)(=O)c2ccc(C(C)(C)C)cc2)cc1	none
CCN(CC)c1ccc(C(=O)OCC(=O)Nc2cc3oc4ccccc4c3cc2OC)cc1	Mdm2 MdmX PPI 51 (no result: CSC inhib) | Mdm2 MdmX conf inactive
CNC[C@@H]1Oc2ccc(NS(=O)(=O)c3ccc(F)cc3)cc2CC(=O)N([C@@H](C)CO)C[C@H]1C	none (no result: Shn3 inh set2, Gli-Sufu block, CSC inhib, Beta apoptosis, Mdm2 MdmX PPI)
COc1ccc(C(CC(=O)c2ccc(C)cc2)C(C#N)C#N)cc1OC (stereo not given)	Mdm2 MdmX PPI 56 (no result: PAX8 inh HTS) | Mdm2 MdmX conf 44 | FLuc counter 47
C[C@@H](NC(=O)C[C@H]1CC[C@@H]2[C@H](COC[C@@H](O)CN2C)O1)c1ccccc1	none (no result: Shn3 inh set2, Gli-Sufu block, CSC inhib, Beta apoptosis, Mdm2 MdmX PPI)
CCOC(=O)c1c(CCl)nc2ccccc2c1-c1ccccc1	none
Cc1ccc(CNC(=O)CSc2nc3c(sc4ccccc43)c(=O)n2CCCN2CCCC2)cc1	Mdm2 MdmX PPI 51 | Mdm2 MdmX conf 48 | FLuc counter 42
CCN(CC)CCOC(=O)c1ccc(N/C=C(/C#N)c2nc(-c3cccc(OC)c3)cs2)cc1	Mdm2 MdmX PPI 61 | Mdm2 MdmX conf inactive
Nc1nc(-c2ccccc2)cc(-c2ccccc2O)n1	Mdm2 MdmX PPI 80 (no result: PAX8 inh HTS) | Mdm2 MdmX conf inactive
CCN1[C@@H]2c3ccc(-c4ccc(F)cc4)c(=O)n3C[C@@H]2[C@@H](CO)[C@@H]1C(=O)OC	none (no result: Shn3 inh set2, Gli-Sufu block, CSC inhib, Beta apoptosis, Mdm2 MdmX PPI)
O=[N+]([O-])c1ccc(C[n+]2cc(-c3ccc(Cl)c(Cl)c3)n3c2CCCCC3)cc1	none
Cc1ccc(-c2cc([C@H]3[C@H]4C=CC[C@@H](C)[C@@H]4C(=O)N3Cc3ccccc3)ccc2F)cc1	none
C=CCn1cc(/C=C/c2cc[n+](C)cc2)c2ccccc21	PAX8 inh HTS 93, Gli-Sufu block 66, Beta apoptosis 80, Mdm2 MdmX PPI 65 | Mdm2 MdmX conf 42 | FLuc counter 76
COc1cc(/C=C/C(=O)/C=C(O)/C=C/c2ccc(O)c(OC)c2)ccc1O	Mdm2 MdmX PPI 66 | Mdm2 MdmX conf inactive
COc1ccccc1C(=O)/C=C/c1ccc(N2CCCCC2)c([N+](=O)[O-])c1	Mdm2 MdmX PPI 99 (no result: CSC inhib, Beta apoptosis) | Mdm2 MdmX conf inactive | FLuc counter 70
